# Rows were chosen to be rich in hits. Some 3.6% of all compounds tested hit in one or more screens of this group.
# APOBEC3G inh: APOBEC3G DNA deaminase inhibitors, primary screen, biochemical, fluorescence, single-stranded DNA substrate, uHTS; DNA dC->dU-editing enzyme APOBEC-3G (Homo sapiens), Q9HC16; recombinant A3G, ssDNA deamination FAM/TAMRA fluorescence; inhibition, % at 20 µM; 330,000 compounds, 0.28% hits; AID 493012, 2011;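 active means inhibition of at least 40% at 20 µM, with no more than 30% in the related APOBEC3A deaminase screen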;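 further: plate controls were DMSO wells with A3G for no effect and wells lacking A3G enzyme for full effect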
# MITF TRPM1 HTS: activators of MITF-driven TRPM1 promoter reporter, primary screen, cell-based, SK-MEL-5, luciferase, single point | SK-MEL-5 TRPM1-promoter luciferase, 24 h; % of positive control, neutral wells = 0 | 300,000 compounds, 0.75% hits | AID 588334, 2011 | activation, % at 12.5 µM;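 active means mean activation of at least 80% with every replicate also reaching 80%; inconclusive means mean reaches 80% but some replicate falls short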;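 further: 0% = neutral control wells and 100% = parthenolide positive control wells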
# PHOSPHO1 block: PubChem AID 1565; Phosphoethanolamine/phosphocholine phosphatase (Homo sapiens), Q8TCT1; recombinant PHOSPHO1, absorbance phosphatase assay; inhibition, % at 13.3 µM; 290,000 compounds, 1.1% hits; in the data active means inhibition above about 60%
# Target sequence (Q8TCT1 whole entry, looked up): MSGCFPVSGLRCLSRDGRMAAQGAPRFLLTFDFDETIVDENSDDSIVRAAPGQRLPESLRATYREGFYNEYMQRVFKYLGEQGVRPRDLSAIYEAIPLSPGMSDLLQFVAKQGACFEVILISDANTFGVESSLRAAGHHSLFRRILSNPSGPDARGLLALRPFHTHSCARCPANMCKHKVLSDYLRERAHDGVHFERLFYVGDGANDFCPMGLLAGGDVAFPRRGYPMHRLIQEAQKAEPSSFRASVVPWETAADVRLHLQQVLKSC
# A3A deaminase: APOBEC3A ssDNA deaminase inhibitors, primary screen, selectivity assay for APOBEC3G inhibitor project, biochemical, FAM/TAMRA oligo cleavage fluorescence. DNA dC->dU-editing enzyme APOBEC-3A (Homo sapiens), P31941. recombinant A3A, FAM/TAMRA ssDNA deamination fluorescence. inhibition, % at 20 µM. 330,000 compounds, 0.41% hits. AID 493011, 2011;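 active means at least 40% inhibition at 20 µM here, with at most 30% in a related deaminase screen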;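 further: plate controls were A3A with DMSO for no effect and wells lacking A3A enzyme for full effect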
# Target sequence (P31941 whole entry, looked up): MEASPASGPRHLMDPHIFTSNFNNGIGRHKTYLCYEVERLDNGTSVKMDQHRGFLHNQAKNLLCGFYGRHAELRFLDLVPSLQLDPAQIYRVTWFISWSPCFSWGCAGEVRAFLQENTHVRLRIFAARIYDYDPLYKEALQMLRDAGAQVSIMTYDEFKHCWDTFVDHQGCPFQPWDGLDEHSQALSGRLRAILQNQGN
# Wnt act: Wnt/beta-catenin pathway activators, primary screen, cell-based, plate reader, single point; activation, % at 9.35 µM; AID 743398, 2014; Wnt/beta-catenin reporter cell assay, activator; 300,000 compounds, 1.2% hits; in the data active means activation above about 30%, passing the limit was not always enough; inconclusive means no clear call, values can overlap the other calls;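 further: 0% = neutral control wells and 100% = positive control wells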
# esBAF inh: Bmi1 luciferase reporter increase in mESCs, primary screen, esBAF inhibitor project, mouse ES cells, Bmi1 luciferase knock-in, single point; 350,000 compounds, 2% hits; reporter increase, % at 12.5 µM; 24 h; 100% = twice the neutral-well signal; in the data active means activation above about 40%; inconclusive means no clear call, values can overlap the other calls;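 further: 0% = median of the plate's neutral control wells and 100% = double that signal; a rise in the Bmi1 reporter signal indicates esBAF inhibition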
# An asterisk follows results filed as active; ? = inconclusive; . = not tested or not shown.
SMILES,APOBEC3G inh,MITF TRPM1 HTS,PHOSPHO1 block,A3A deaminase,Wnt act,esBAF inh
CCCNC(=O)C[C@@H]1CC[C@H]2[C@H](COc3ccc(NC(=O)Cc4ccccc4)cc3C(=O)N2C)O1,.,.,.,.,.,-3.7
COc1cccc(NC(=O)Nc2ccc3c(c2)C(=O)N(C)[C@H]2CC[C@@H](CC(=O)NCCc4ccccc4)O[C@@H]2CO3)c1,.,.,.,.,.,5.8
O=C(CSc1ncccn1)NC(=O)NCc1ccco1,6.6,-11.5,-9.8,10.2,35.7*,-6.4
CC(=O)Oc1ccc2c(=O)c(-c3ccccc3)coc2c1,0.9,63.4,23.6,-3.2,41.1*,.
Cc1ccc(S(=O)(=O)N(C)C[C@@H]2Oc3ccc(NS(C)(=O)=O)cc3CC(=O)N([C@H](C)CO)C[C@H]2C)cc1,.,.,.,.,.,6.0
C[C@H](CO)N1C[C@H](C)[C@H](CN(C)Cc2ccccc2)OCCCC[C@H](C)Oc2ccc(NC(=O)C3CCCCC3)cc2C1=O,.,.,.,.,.,7.5
CCOc1ccc2oc(C(=O)Nc3cc(C)ccn3)c(C)c2c1,-9.1,?,.,-2.7,42.0*,5.9
Cc1ccc2[nH]c(O)c(N=NC(N)=S)c2c1,-5.7,10.0,7.8,-8.6,3.1,-3.5
C[C@@H]1CCCCO[C@@H](CN(C)C(=O)c2ccncc2)[C@H](C)CN([C@@H](C)CO)C(=O)c2cc(NS(=O)(=O)c3cn(C)cn3)ccc2O1,.,.,.,.,.,-0.3
C[n+]1cc[nH]c1SCC(=O)c1ccc(Cl)cc1,-2.8,32.0,28.7,-4.4,4.8,16.0
CCOC(=O)C1=C(CSc2nc(-c3ccncc3)ccc2C#N)OC(N)=C(C#N)C1c1cccnc1 (stereo unspecified),-3.7,-9.6,61.0*,-1.4,0.0,13.5
O=C(Nc1ccccn1)C12CC3CC(C1)CC(C(=O)Nc1ccccn1)(C3)C2,-5.7,8.2,9.7,-5.5,-2.1,.
O=C1c2cccc3c([N+](=O)[O-])ccc(c23)C(=O)N1c1ccc(Cl)cn1,-5.1,-32.3,93.4*,0.7,.,-2.1
O=C(Cc1ccc(Cl)cc1)OCc1nnc(-c2ccccc2)o1,-2.5,1.0,60.0*,3.0,0.7,1.9
Cc1ccc(C(=O)N(CCN2CCCCC2)CC2CCCN(C3CCCC3)C2)s1 (stereo unspecified),2.9,95.3*,.,-1.3,15.4,.
CC1=C(SCc2ccccc2)C(=O)c2ccccc2C1=O,.,-70.0,.,.,-0.8,9.4
Cc1ccc(NC(=O)c2cccc(OC(F)F)c2)c(OC(F)F)c1,-1.3,0.5,-12.2,0.7,0.9,3.6
CCOC(=O)N1CCN(C(=O)CSc2nnc(Cc3cccn3C)n2CCc2ccccc2)CC1,-5.8,-1.5,62.2*,1.7,.,14.3
COc1ccc(CNC(=O)C[C@@H]2CC[C@@H](NC(=O)Nc3ccc4c(c3)OCO4)[C@H](CO)O2)cc1,.,.,.,.,.,-17.0
C[C@@H]1CN([C@H](C)CO)C(=O)c2cc(NC(=O)Nc3ccc(C(F)(F)F)cc3)ccc2O[C@H]1CN(C)CC1CCCCC1,.,.,.,.,.,-2.9
OC(c1ccc(F)c(F)c1)c1nc(-c2cccs2)cs1 (stereo unspecified),.,.,.,.,0.1,13.9
O=C(CSc1nnc(-c2ccc(OC(F)F)cc2)o1)NC(=O)NCc1ccco1,21.8,-13.1,73.7*,35.7,-1.9,-7.5
O=C(CN1CCOCC1)N1CC[C@@H]2[C@@H](CO)Nc3ccc(-c4ccccc4)cc3[C@@H]21,.,.,.,.,.,1.8
O=C1S/C(=C/c2ccc(N3CCOCC3)o2)C(=O)N1Cc1c(F)cccc1Cl,-3.3,.,68.6*,13.2,.,-8.4
Cc1cc2oc(=O)cc(CN3CCC(C)CC3)c2cc1Cl,-4.2,23.9,-3.3,-2.9,4.2,58.3*
SMILES,APOBEC3G inh,MITF TRPM1 HTS,PHOSPHO1 block,A3A deaminase,Wnt act,esBAF inh
c1ccc(-n2ncc3c(N4CCC5(CC4)OCCO5)ncnc32)cc1,-3.6,93.2*,2.6,-2.7,.,54.6*
O=C(c1ccccc1)c1ccc2nc(-c3ccco3)c(-c3ccco3)nc2c1,42.4,64.5,-103.3,59.6,36.4*,39.5
COc1ccc(NC(=O)Nc2ccc3c(c2)CCC3)cc1OC,-6.7,21.2,-0.8,-1.1,1.7,.
CN(C)C(=O)C[C@H]1CC[C@H]2[C@@H](COC[C@@H](O)CN2CC2CCOCC2)O1,.,.,.,.,.,-4.8
CN(C)CCCNC(=O)C[C@H]1CC[C@@H](NS(=O)(=O)c2ccc(F)cc2)[C@@H](CO)O1,.,.,.,.,.,-6.4
N#C/C(=C/c1ccc(N2CCCCC2)o1)c1cccc(F)c1,6.2,46.3,0.2,3.0,2.7,74.3*
COCCNc1nc(=S)[nH]c2cc(OC)c(OC)cc12,-4.0,-14.3,68.5*,-4.2,-0.6,-9.8
